Laboratory results as given in PubChem BioAssay (Tox21).
“And” between values parts separate entries of the source, which are not always exact repeats. Equal values may be shown once. Results filed as inconclusive are left out. A call without a number means that no potency is given here. Some compounds were tested as several samples or in several runs, with calls that do not always agree. The source made the active and inactive calls. Unless noted, calls come from the whole dose curve; as a rule, active = well fitted curve in the direction sought with a large enough effect in the repeat runs; inconclusive = weak or mixed curves; inactive = no such curve, though single readings can be large; an effect the other way counts as inactive or inconclusive.

What was measured:
[1] = qHTS assay to identify small molecule antagonists of the peroxisome proliferator-activated receptor delta (PPARd) signaling pathway - cell viability counter screen (AID 743213); note: nearly all actives have a fitted effect of over 50% in size; note: potency is the fitted concentration of half-maximal effect
Method in brief: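 Agonist-stimulated (L165041, 300 nM final) HEK293H PPARd UAS-bla cells are exposed to compounds for 17 h at 37 C, and ATP-based luminescence (CellTiter-Glo) from the same wells reports cytotoxicity.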

[2] = qHTS assay to identify small molecule agonists of the farnesoid-X-receptor (FXR) signaling pathway - cell viability counter screen (AID 743218); note: nearly all actives have a fitted effect of over 45% in size; note: potency is the fitted concentration of half-maximal effect
Method in brief: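 Readout: CellTiter-Glo luminescence, 30 min RT, multiplexed after the FXR-bla FRET reading. HEK 293T FXR-UAS-bla cells received compound 5 h post-plating and were incubated 16 h at 37 C.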

[3] = qHTS assay to identify small molecule antagonists of the farnesoid-X-receptor (FXR) signaling pathway - cell viability counter screen (AID 743221; active = well fitted cell-killing curve with a large enough effect in the repeat runs, not every such curve was filed as active; note: nearly all actives have a fitted effect of over 50% in size)
Method in brief: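 Luminescence from CellTiter-Glo measures cytotoxicity in GeneBLAzer FXR-UAS-bla HEK 293T cells. Cells were exposed to compounds with 50 uM chenodeoxycholic acid (final) for 16 h at 37 C, in wells also used for the reporter readout.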

[4] = molecular target: Vitamin D3 receptor (Homo sapiens) (UniProt P11473); test: qHTS assay to identify small molecule agonists of the vitamin D receptor (VDR) signaling pathway (AID 743222; calls by dose curve)
Sequence of Vitamin D3 receptor (Homo sapiens) (P11473 whole entry, looked up): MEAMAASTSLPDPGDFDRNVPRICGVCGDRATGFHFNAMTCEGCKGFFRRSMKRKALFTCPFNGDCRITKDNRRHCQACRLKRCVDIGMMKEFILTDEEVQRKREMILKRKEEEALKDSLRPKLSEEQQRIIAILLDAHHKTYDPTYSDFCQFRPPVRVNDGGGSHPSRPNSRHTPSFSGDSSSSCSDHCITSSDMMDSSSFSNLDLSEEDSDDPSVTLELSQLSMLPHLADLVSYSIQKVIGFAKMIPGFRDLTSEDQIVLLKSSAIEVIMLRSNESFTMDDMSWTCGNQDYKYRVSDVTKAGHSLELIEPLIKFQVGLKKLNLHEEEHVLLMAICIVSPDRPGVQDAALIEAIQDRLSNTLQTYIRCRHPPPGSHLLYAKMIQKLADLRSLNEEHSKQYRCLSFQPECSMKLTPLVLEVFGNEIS
Method in brief: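 Following 4 h attachment at 37C, VDR-bla cells (2,000 per well) received DMSO-dissolved compounds or controls. After 16 h incubation, LiveBLAzer B/G FRET substrate was added and fluorescence read 2 h later at room temperature.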

[5] = molecular target: Vitamin D3 receptor (Homo sapiens) (UniProt P11473); test: qHTS assay to identify small molecule antagonists of the vitamin D receptor (VDR) signaling pathway (AID 743223; active = well fitted inhibition curve with a large enough effect in the signal ratio in the repeat runs, not every such curve was filed as active; the % refers to the signal ratio)
Method in brief: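 Antagonist mode uses 1alpha,25-dihydroxyvitamin D3 at 3 nM final as stimulus. VDR-bla cells receive compounds in DMSO, incubate 16 h at 37C, then a beta-lactamase FRET substrate for 2 h at room temperature before fluorescence measurement.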

[6] = qHTS assay to identify small molecule agonists of the vitamin D receptor (VDR) signaling pathway - cell viability counter screen (AID 743224); note: nearly all actives have a fitted effect of over 50% in size; note: potency is the fitted concentration of half-maximal effect
Method in brief: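 In parallel with the bla FRET readout, cytotoxicity toward VDR-bla cells after 16 h compound exposure was assessed by CellTiter-Glo, with luminescence recorded after a 30 min room-temperature incubation.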

[7] = qHTS assay to identify small molecule antagonists of the vitamin D receptor (VDR) signaling pathway - cell viability counter screen (AID 743225); note: nearly all actives have a fitted effect of over 50% in size
Method in brief: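 Read-out: CellTiter-Glo luminescence measured 30 min after reagent addition at room temperature. Cells were VDR-bla HEK 293T exposed 16 h at 37C, 5% CO2, to compound with 3 nM final calcitriol agonist.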

[8] = qHTS assay to identify small molecule agonists of the NFkB signaling pathway - cell viability counter screen (AID 1159515; calls by dose curve; note: series mostly up to about 61 µM; nearly all actives have a fitted effect of over 55% in size)
Method in brief: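 Plate 2,000 NFkB-bla ME-180 cells/well; incubate overnight. Add compounds, 5 hr at 37 C. Add FRET substrate, 1.5 hr RT. Add CellTiter-Glo, 30 min RT; read luminescence.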

[9] = qHTS assay to identify small molecule agonists of the endoplasmic reticulum stress response signaling pathway (AID 1159516; active = well fitted activation curve with a large enough effect in the signal ratio in the repeat runs, not every such curve was filed as active; the % refers to the signal ratio)
Method in brief: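 Beta-lactamase expression from the ER stress response element in HeLa reporter cells is quantified with the LiveBLAzer B/G FRET substrate, read at 405 nm excitation after 2 hr at room temperature, following 5 hr compound treatment at 37 C.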

[10] = qHTS assay to identify small molecule agonists of the endoplasmic reticulum stress response signaling pathway - cell viability counter screen (AID 1159517; calls by dose curve)
Method in brief: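 Steps: seed 1,500 ESRE-bla HeLa cells per well; incubate overnight at 37 C, 5% CO2; add compounds in DMSO for 5 hr; run FRET substrate 2 hr RT; add CellTiter-Glo, wait 30 min, read luminescence.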

[11] = qHTS assay to identify small molecule antagonists of the retinoid-related orphan receptor gamma (ROR-gamma) signaling pathway - cell viability counter screen (AID 1159520); note: nearly all actives have a fitted effect of over 50% in size
Method in brief: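 Tet-on ROR gamma CHO cells were given compounds for 2 hr, then doxycycline hyclate at 1 uM final, and incubated 16 hr at 37 C. Viability was measured as ATP content by CellTiter-Glo luminescence.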

[12] = molecular target: Nuclear receptor ROR-gamma (Homo sapiens) (UniProt P51449); test: qHTS assay to identify small molecule antagonists of the retinoid-related orphan receptor gamma (ROR-gamma) signaling pathway (AID 1159521; note: nearly all actives have a fitted effect of over 50% in size; note: potency is the fitted concentration of half-maximal effect)
Method in brief: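 CHO Tet-on RORγ, RORE-luc reporter. Cpd 2 h pre-incubation, then dox hyclate 1 uM final, 16 h, 37 C/5% CO2. ONE-Glo luminescence; decrease = antagonist.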

[13] = qHTS assay to identify small molecule agonists of the AP-1 signaling pathway - cell viability counter screen (AID 1159525; calls by dose curve; note: nearly all actives have a fitted effect of over 55% in size)
Method in brief: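 Same-well cytotoxicity counter screen of the Tox21 10K library in ME-180 cells. The readout is ATP-dependent luminescence after 5 h compound treatment. Data are normalised to DMSO and tetra n-octyl ammonium bromide controls.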

[14] = qHTS assay to identify small molecule agonists of the AP-1 signaling pathway (AID 1159526; calls by dose curve)
[15] = molecular target: Retinoic acid receptor RXR-alpha (Homo sapiens) (UniProt P19793); test: qHTS assay to identify small molecule agonists of the RXR signaling pathway (AID 1159527; calls by dose curve; note: nearly all actives have a fitted effect of over 35% in size; note: potency is the fitted concentration of half-maximal effect)
Sequence of Retinoic acid receptor RXR-alpha (Homo sapiens) (P19793 whole entry, looked up): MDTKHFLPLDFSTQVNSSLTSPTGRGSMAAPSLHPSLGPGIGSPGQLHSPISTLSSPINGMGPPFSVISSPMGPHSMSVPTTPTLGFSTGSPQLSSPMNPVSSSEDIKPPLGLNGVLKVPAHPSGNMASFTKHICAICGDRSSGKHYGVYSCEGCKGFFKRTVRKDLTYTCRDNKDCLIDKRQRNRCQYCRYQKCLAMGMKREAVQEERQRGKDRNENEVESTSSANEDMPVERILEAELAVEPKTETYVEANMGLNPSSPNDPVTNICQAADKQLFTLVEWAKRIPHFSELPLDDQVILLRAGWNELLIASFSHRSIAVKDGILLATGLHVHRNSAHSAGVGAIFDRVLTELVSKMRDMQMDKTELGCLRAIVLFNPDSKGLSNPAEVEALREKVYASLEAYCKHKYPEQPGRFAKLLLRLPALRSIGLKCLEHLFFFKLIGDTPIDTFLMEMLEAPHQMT
Method in brief: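 Read-out: beta-lactamase FRET ratio (405 nm excitation, 460 and 530 nm emission) after 2 hr substrate loading at room temperature. Cells were RXR-alpha-UAS-bla HEK 293T treated with compounds for 16 hr in 2% charcoal-stripped FBS medium.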

[16] = qHTS assay to identify small molecule agonists of the RXR signaling pathway - cell viability counter screen (AID 1159529); note: nearly all actives have a fitted effect of over 50% in size; note: potency is the fitted concentration of half-maximal effect
Method in brief: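 HEK 293T RXRa-bla cells, 2% CS-FBS; 5 h settle; cpd 16 h 37 C, 5% CO2; CellTiter-Glo 30 min RT, luminescence. Tetraoctyl ammonium bromide as positive control.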

[17] = qHTS assay to identify small molecule antagonists of the retinoid acid receptor (RAR) signaling pathway - cell viability counter screen (AID 1159551); note: nearly all actives have a fitted effect of over 35% in size
Method in brief: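 Viability of C3RL4 cells is quantified from ATP by luminescence after 6 h treatment at 37 C with compounds and 1 uM retinol.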

[18] = qHTS assay to identify small molecule antagonists of the retinoic acid receptor (RAR) signaling pathway (AID 1159552; note: nearly all actives have a fitted effect of over 50% in size)
Method in brief: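 Cells of the C3RL4 line were seeded, incubated overnight, then dosed with compounds in DMSO followed immediately by retinol (1 uM final). Six hours later luciferase detection reagent went in; signal was measured after 30 min at RT.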

Compound	Potency [1]	Potency [2]	Potency [3]	outcome [4]	Potency [5]	Potency [6]	Potency [7]	Potency [8]	outcome [9]	Potency [10]	Potency [11]	Potency [12]	Potency [13]	Potency [14]	Potency [15]	Potency [16]	Potency [17]	Potency [18]
Oc1ccccc1-c1ccccc1	inactive	inactive	inactive	inactive	inactive	inactive	inactive	inactive	inactive	inactive	inactive	inactive	inactive	inactive	inactive	inactive	inactive	–
O=[N+]([O-])c1ccccc1O	inactive	inactive	inactive	–	–	inactive	inactive	inactive	inactive	inactive	inactive	inactive	inactive	inactive	inactive	inactive	inactive	inactive
Cc1cc(Cl)ccc1N	inactive	inactive	inactive	–	–	inactive	inactive	inactive	inactive	inactive	inactive	inactive	inactive	inactive	inactive	inactive	inactive	inactive
Nc1ccc(Cl)cc1	inactive	inactive	inactive	–	–	–	–	inactive	inactive	inactive	inactive	inactive	inactive	inactive	8.71 µM (active) and inactive	inactive	inactive	–
CCn1cc[n+](C)c1C	inactive	inactive	inactive	inactive	inactive	inactive	inactive	inactive	inactive	inactive	inactive	inactive	inactive	inactive	inactive	inactive	inactive	inactive
CCCCCCCCCCn1cc[n+](C)c1	22.1 µM (active)	55.5 µM (active) and inactive	inactive	–	–	–	–	inactive	–	–	inactive	7.73 µM (active) [middle of 5 runs]	inactive	inactive	–	inactive	inactive	–
O=S(=O)(O)O	inactive	inactive	inactive	–	–	inactive	inactive	inactive	inactive	inactive	inactive	–	inactive	inactive	inactive	inactive	inactive	–
CCCCCC[n+]1ccccc1	55.5 µM (active) and inactive	inactive	inactive	–	–	39.3 µM (active) and 49.3 µM (active) and inactive	inactive	inactive	inactive	inactive	inactive	inactive	inactive	inactive	inactive	55.5 µM (active) and 49.3 µM (active) and inactive	inactive	–
